Source: PubChem BioAssay (Tox21)
Inconclusive results are not listed. Calls of active or inactive are those of the source. Unless noted, calls come from the whole dose curve; as a rule, active = well fitted curve in the direction sought with a large enough effect in the repeat runs; inconclusive = weak or mixed curves; inactive = no such curve, though single readings can be large; an effect the other way counts as inactive or inconclusive.

Legend:
[1] = qHTS assay to identify small molecule HDAC inhibitors (AID 1259364); note: top concentration of the series differs between compounds; nearly all actives have a fitted effect of over 45% in size
Summary of the method: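 Luminescence from a cell-permeant luminogenic class I/II HDAC substrate reports endogenous deacetylase activity in intact HCT-116 cells treated with compounds for 2 h.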

[2] = qHTS assay to identify small molecule HDAC inhibitors - cell viability counter screen (AID 1259365); note: series mostly up to about 92 µM; nearly all actives have a fitted effect of over 50% in size
Summary of the method: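 HCT-116 (wild type), 1,500 cells/well, overnight 37C/5% CO2; compound in DMSO 2hr; CellTiter-Glo 30min RT; luminescence read.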

[3] = qHTS assay to identify small molecule agonists of the sonic hedgehog signaling (Shh) pathway - cell viability counter screen (AID 1259366); note: nearly all actives have a fitted effect of over 50% in size
Summary of the method: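 CellTiter-Fluor fluorescence read-out, 1 hr at 37C, added after 23hr compound exposure. Cells: 3T3 Gli1-Luc, an NIH/3T3 clone with stably integrated Gli1-Luc reporter, plated 4hr before compound.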

[4] = qHTS assay to identify small molecule agonists of the sonic hedgehog signaling (Shh) pathway (AID 1259368; calls by dose curve;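 note: NIH/3T3-derived 3T3Gli1-Luc cells carrying a stable Gli1-driven firefly luciferase reporter; series mostly up to about 92 µM; nearly all actives have a fitted effect of over 15% in size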)
Summary of the method: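 3T3Gli1-Luc (NIH/3T3 clone, stable Gli1-Luc); 4 hr pre-incubation, then cpd in DMSO 24 hr, 37 C/5% CO2; luciferase reagent 30 min RT; luminescence.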

[5] = biological target: Estrogen receptor beta (Homo sapiens) (UniProt Q92731); assay: qHTS assay to identify small molecule agonists of the estrogen receptor beta (ER-beta) signaling pathway (AID 1259377; active = well fitted activation curve with a large enough effect in the signal ratio in the repeat runs, not every such curve was filed as active; the % refers to the signal ratio)
Estrogen receptor beta (Homo sapiens), sequence (Q92731 whole entry, looked up): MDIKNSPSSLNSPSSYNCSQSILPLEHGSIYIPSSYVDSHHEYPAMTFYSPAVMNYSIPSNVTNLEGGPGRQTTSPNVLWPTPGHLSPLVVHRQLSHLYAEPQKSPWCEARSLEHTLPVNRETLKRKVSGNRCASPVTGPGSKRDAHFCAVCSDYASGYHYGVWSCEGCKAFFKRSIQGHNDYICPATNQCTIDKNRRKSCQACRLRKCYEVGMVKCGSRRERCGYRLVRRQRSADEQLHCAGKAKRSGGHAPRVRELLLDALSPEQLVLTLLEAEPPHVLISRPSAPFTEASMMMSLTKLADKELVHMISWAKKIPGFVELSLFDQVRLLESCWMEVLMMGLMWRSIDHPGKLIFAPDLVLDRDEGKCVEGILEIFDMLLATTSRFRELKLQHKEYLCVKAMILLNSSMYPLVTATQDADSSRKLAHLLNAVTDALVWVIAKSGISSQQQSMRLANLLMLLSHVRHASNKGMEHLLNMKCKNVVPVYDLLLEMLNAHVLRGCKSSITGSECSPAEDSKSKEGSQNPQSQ
Summary of the method: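 Beta-lactamase reporter readout: fluorescence of LiveBLAzer B/G FRET substrate after 2 h at room temperature, following 16 h compound treatment of ER-beta-UAS-bla HEK293T cells at 37C in 2% charcoal-stripped FBS medium.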

[6] = biological target: Estrogen receptor beta (Homo sapiens) (UniProt Q92731); assay: qHTS assay to identify small molecule antagonists of the estrogen receptor beta (ER-beta) signaling pathway (AID 1259378; active = well fitted inhibition curve with a large enough effect in the signal ratio in the repeat runs, not every such curve was filed as active; the % refers to the signal ratio)
Summary of the method: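 ER-beta-UAS-bla HEK293T (GripTite) cells in 2% charcoal-stripped FBS medium were preincubated 6 hr at 37C, dosed with compound, then stimulated with 1 nM E2 (final) for 16 hr; beta-lactamase reporter read by B/G FRET fluorescence after 2 hr substrate loading.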

[7] = qHTS assay to identify small molecule agonists of the androgen receptor (AR) signaling pathway in the presence of an antagonist - cell viability counter screen (AID 1259379);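 note: MDA-kb2 human breast cancer cells carrying an MMTV luciferase reporter; series mostly up to about 92 µM; nearly all actives have a fitted effect of over 25% in size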
Summary of the method: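 Cells: MDA-kb2 (MMTV-luc, AR and GR elements), 3,000/well, 5 hr settle. Added: nilutamide 3.0uM final, then compounds (15 conc.). Incubation: 16 hr, 37C, no CO2. Read-out: CellTiter-Fluor, 1 hr, fluorescence.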

[8] = qHTS assay to identify small molecule agonists of the estrogen receptor beta (ER-beta) signaling pathway - cell viability counter screen (AID 1259380); note: nearly all actives have a fitted effect of over 30% in size
Summary of the method: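 HEK293T ER-beta-UAS-bla; 2% CS-FBS; 6 hr pre-plate, 16 hr cpd at 37C/5% CO2; LiveBLAzer read first, then CellTiter-Glo 30 min RT, luminescence.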

[9] = biological target: Androgen receptor (Homo sapiens) (UniProt P10275); assay: qHTS assay to identify small molecule agonists of the androgen receptor (AR) signaling pathway in the presence of an antagonist (AID 1259381; calls by dose curve; note: nearly all actives have a fitted effect of over 15% in size)
Androgen receptor (Homo sapiens), sequence (P10275 whole entry, looked up): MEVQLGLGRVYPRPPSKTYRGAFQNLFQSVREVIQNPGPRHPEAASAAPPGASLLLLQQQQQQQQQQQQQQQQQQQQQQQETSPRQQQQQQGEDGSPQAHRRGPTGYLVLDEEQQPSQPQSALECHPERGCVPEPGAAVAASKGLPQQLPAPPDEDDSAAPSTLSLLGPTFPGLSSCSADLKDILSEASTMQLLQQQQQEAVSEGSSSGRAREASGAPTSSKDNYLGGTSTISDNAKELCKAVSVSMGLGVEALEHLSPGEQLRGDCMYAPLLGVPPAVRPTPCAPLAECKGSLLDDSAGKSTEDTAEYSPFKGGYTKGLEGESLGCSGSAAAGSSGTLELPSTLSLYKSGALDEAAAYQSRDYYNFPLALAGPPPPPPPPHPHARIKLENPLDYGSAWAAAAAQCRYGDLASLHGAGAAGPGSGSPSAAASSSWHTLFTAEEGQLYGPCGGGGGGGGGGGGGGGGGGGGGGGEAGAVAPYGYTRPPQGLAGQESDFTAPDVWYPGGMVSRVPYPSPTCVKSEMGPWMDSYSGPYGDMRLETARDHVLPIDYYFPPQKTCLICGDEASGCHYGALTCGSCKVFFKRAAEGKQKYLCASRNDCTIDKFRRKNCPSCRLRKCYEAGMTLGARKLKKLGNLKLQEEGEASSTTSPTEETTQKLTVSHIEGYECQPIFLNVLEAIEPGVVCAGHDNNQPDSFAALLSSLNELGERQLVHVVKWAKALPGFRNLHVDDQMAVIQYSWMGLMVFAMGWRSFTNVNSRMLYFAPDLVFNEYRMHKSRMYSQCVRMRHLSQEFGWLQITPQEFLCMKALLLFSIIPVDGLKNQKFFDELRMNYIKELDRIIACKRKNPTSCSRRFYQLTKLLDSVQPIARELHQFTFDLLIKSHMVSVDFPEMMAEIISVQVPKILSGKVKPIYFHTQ
Summary of the method: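 MDA-kb2 cells, 3,000/well, rested 5hr at 37C/0% CO2 → nilutamide 3.0uM final or buffer → compounds, 15 conc. → 16hr at 37C → ONE-Glo, 30min RT → luminescence.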

[10] = qHTS assay to identify small molecule antagonists of the estrogen receptor beta (ER-beta) signaling pathway - cell viability counter screen (AID 1259382); note: series mostly up to about 92 µM; nearly all actives have a fitted effect of over 55% in size
Summary of the method: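 Cells: ER-beta-UAS-bla HEK293T, 2,000/well, 2% CS-FBS, 6 hr settle. Cpd + E2 (1nM final), 16 hr, 37C/5% CO2. Bla FRET substrate 2 hr RT, then CellTiter-Glo 30 min RT, luminescence.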

[11] = qHTS assay to identify small molecule agonists or antagonists of the thyroid stimulating hormone receptor (TSHR) signaling pathway - wild type cell line counter screen (AID 1259384; calls by dose curve)
Summary of the method: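 Wild-type HEK293 cells were plated 18 h at 37 C/5% CO2, pin-dosed with compound plus Ro20-1724 medium, held 30 min at room temperature, then given cAMP-d2 and anti-cAMP-cryptate; fluorescence was read after 1 h. Fifteen concentrations, triplicate.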

[12] = biological target: Thyrotropin receptor (Homo sapiens) (UniProt P16473); assay: qHTS assay to identify small molecule antagonists of the thyroid stimulating hormone receptor (TSHR) signaling pathway (AID 1259385; calls by dose curve; note: nearly all actives have a fitted effect of over 20% in size)
Thyrotropin receptor (Homo sapiens), sequence (P16473 whole entry, looked up): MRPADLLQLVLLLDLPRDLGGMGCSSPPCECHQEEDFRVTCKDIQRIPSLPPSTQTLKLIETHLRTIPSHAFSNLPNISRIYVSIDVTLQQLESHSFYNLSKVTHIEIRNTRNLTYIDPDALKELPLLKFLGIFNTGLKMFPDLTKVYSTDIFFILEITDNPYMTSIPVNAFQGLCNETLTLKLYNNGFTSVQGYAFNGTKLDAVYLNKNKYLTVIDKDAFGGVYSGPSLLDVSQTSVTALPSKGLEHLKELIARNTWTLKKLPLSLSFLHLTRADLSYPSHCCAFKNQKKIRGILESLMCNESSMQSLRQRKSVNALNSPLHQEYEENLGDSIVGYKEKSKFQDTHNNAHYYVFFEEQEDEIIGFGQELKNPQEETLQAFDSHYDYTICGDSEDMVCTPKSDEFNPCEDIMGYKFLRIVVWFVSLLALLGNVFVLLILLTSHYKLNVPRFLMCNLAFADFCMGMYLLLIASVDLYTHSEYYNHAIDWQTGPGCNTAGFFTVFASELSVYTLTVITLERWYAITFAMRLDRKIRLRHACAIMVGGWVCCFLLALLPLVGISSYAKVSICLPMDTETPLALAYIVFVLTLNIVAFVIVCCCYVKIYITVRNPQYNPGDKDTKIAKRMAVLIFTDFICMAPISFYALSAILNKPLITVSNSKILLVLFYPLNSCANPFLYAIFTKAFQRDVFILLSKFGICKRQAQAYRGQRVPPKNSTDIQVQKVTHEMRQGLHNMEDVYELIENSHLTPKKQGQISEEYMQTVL
Summary of the method: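 TSHR-HEK293 cells were plated and held 18 h at 37C/5% CO2, then given compound plus Ro20-1724 and stimulated with TSH at 1.5 ng/mL final. After 30 min at room temperature, cAMP was detected with cAMP-d2/anti-cAMP-cryptate (1 h) by fluorescence.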

[13] = qHTS assay to identify small molecule agonists of the estrogen receptor alpha (ER-alpha) signaling pathway in the presence of an antagonist - cell viability counter screen (AID 1259386);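 note: series mostly up to about 92 µM; cells exposed to compounds for 22 h at 37 °C before the viability read; nearly all actives have a fitted effect of over 30% in size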
Summary of the method: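 VM7Luc4E2, stripped-serum pre-culture 5 d; 24hr plating; +ICI-182,780 10.0nM final; cpds 15 conc, 22hr, 37C/5% CO2; CellTiter-Fluor added at 21hr, fluorescence 1hr later.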

[14] = biological target: Progesterone receptor (Homo sapiens) (UniProt P06401); assay: qHTS assay to identify small molecule agonists of the progesterone receptor (PR) signaling pathway (AID 1346784; calls by dose curve; note: nearly all actives have a fitted effect of over 30% in size)
Progesterone receptor (Homo sapiens), sequence (P06401 whole entry, looked up): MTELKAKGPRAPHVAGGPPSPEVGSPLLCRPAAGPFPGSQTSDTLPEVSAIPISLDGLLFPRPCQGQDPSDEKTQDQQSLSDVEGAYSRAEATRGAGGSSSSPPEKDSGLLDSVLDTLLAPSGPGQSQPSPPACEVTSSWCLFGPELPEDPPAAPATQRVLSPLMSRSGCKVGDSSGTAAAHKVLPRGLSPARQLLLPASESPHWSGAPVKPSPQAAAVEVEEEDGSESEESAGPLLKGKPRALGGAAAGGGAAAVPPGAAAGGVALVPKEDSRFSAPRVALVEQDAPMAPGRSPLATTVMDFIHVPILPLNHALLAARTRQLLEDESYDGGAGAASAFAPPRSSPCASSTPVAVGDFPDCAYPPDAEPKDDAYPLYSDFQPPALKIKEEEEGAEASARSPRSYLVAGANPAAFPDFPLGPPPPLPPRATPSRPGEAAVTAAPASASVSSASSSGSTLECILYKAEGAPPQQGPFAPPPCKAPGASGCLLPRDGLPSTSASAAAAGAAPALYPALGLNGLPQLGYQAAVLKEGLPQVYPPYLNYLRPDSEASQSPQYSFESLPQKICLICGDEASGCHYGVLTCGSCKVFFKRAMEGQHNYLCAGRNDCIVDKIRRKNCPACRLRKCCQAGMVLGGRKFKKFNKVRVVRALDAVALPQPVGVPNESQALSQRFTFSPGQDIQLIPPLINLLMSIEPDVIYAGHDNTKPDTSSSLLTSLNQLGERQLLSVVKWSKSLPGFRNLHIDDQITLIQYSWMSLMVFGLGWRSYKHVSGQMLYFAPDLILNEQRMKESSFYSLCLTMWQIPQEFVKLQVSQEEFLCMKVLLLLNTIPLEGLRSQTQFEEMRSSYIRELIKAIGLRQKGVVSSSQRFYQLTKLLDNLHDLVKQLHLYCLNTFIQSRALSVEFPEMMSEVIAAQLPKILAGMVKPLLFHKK
Summary of the method: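 HEK 293T PR-UAS-bla reporter cells, 2% charcoal-stripped FBS; 6 hr settle at 37C/5% CO2, compound (DMSO) 16 hr, LiveBLAzer B/G FRET substrate 2 hr RT, fluorescence intensity read.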

[15] = biological target: Progesterone receptor (Homo sapiens) (UniProt P06401); assay: qHTS assay to identify small molecule antagonists of the progesterone receptor (PR) signaling pathway (AID 1346795; active = well fitted inhibition curve with a large enough effect in the signal ratio in the repeat runs, not every such curve was filed as active; the % refers to the signal ratio)
Summary of the method: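 Beta-lactamase reporter, HEK293T PR-UAS-bla line; 2% charcoal-stripped FBS; 6 hr pre-incubation, 37C/5% CO2. Compound + R5020 1 nM final, 16 hr. LiveBLAzer B/G FRET substrate, 2 hr RT; fluorescence intensity read.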

[16] = qHTS assay to identify small molecule antagonists of the progesterone receptor (PR) signaling pathway - cell viability counter screen (AID 1346798); note: series mostly up to about 92 µM; nearly all actives have a fitted effect of over 50% in size
Summary of the method: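 Luminescence readout (CellTiter-Glo, 30 min, RT) of viability in PR-UAS-bla HEK293T cells exposed to compound and R5020 agonist for 16 hr at 37C, 5% CO2; run in the same wells as the beta-lactamase reporter read.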

[17] = qHTS assay to identify small molecule antagonists of the sonic hedgehog signaling (Shh) pathway (AID 1259369; calls by dose curve; note: nearly all actives have a fitted effect of over 45% in size)
Summary of the method: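 3T3Gli1-Luc, conditioned-medium-stimulated, 24hr cpd, 37C/5% CO2; Gli1-driven firefly Luc luminescence after 30min RT with luciferase reagent. Cells plated 4hr before cpd.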

[18] = qHTS assay to identify small molecule agonists of the progesterone receptor (PR) signaling pathway - cell viability counter screen (AID 1346799; calls by dose curve; note: nearly all actives have a fitted effect of over 45% in size)
Summary of the method: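 HEK293T PR-UAS-bla, 3,000 cells/well, 2% charcoal-stripped FBS; 6 h settle, compound 16 h at 37C/5% CO2; LiveBLAzer 2 h RT, then CellTiter-Glo 30 min RT, luminescence read.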

[19] = biological target: Estrogen receptor (Homo sapiens) (UniProt P03372); assay: qHTS assay to identify small molecule agonists of the estrogen receptor alpha (ER-alpha) signaling pathway in the presence of an antagonist (AID 1259383; calls by dose curve; note: top concentration of the series differs between compounds; nearly all actives have a fitted effect of over 15% in size)
Estrogen receptor (Homo sapiens), sequence (P03372 whole entry, looked up): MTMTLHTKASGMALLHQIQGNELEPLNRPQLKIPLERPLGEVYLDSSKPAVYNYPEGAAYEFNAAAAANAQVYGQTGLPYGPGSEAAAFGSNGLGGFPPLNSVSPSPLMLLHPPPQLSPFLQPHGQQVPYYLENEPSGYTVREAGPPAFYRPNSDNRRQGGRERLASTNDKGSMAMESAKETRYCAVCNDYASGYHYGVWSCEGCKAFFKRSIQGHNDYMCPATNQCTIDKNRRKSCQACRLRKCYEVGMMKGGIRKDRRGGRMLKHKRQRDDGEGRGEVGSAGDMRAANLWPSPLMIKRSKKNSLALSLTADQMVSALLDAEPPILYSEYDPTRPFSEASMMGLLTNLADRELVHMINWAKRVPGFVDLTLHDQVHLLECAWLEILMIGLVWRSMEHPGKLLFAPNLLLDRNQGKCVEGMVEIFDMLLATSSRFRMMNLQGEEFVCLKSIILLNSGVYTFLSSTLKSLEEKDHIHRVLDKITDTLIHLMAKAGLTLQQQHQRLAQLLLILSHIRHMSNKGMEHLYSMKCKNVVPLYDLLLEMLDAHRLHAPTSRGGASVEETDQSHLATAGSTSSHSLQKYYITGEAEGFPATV
Summary of the method: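 VM7Luc4E2, endog. ER-alpha + 4×ERE-luc; charcoal-stripped FBS, phenol red-free, 5 d; 24hr plating; +10.0nM ICI-182,780 (final); cpds 15 conc, 22hr, 37C/5% CO2; ONE-Glo luminescence.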

[20] = qHTS assay to identify small molecule antagonists of the sonic hedgehog signaling (Shh) pathway - cell viability counter screen (AID 1259367); note: nearly all actives have a fitted effect of over 55% in size
Summary of the method: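 NIH/3T3-derived Gli1-Luc reporter cells (2,000 per well) rested 4 hr at 37 C, then received DMSO compounds plus conditioned medium. After 23 hr of treatment, CellTiter-Fluor was added for 1 hr at 37C and fluorescence read.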

Measured: Potency

CC(=O)O[C@H]1C[C@@H]2CC[C@@]1(C)C2(C)C
not listed: [17] | [18] | [19] | [20]
inactive: all other assays above

CCCCCCCCCCCCCCC(=O)NC(CO)CCCCCCCCCCCCCC (configuration not stated)
not listed: [8] | [9] | [12] | [13] | [19] | [20]
inactive: all other assays above

CCOCCOCC
not listed: [5] | [9] | [11] | [20]
inactive: all other assays above

O=C1NC(c2ccccc2)(c2ccccc2)C(=O)N1COP(=O)(O)O
not listed: [4] | [5] | [6] | [11] | [19] | [20]
inactive: all other assays above

C[C@]12CCC(=O)C=C1CC[C@H]1[C@@H]3CC[C@](O)(C(=O)CO)[C@@]3(C)C[C@H](O)[C@@]12F
not listed: [4] | [9] | [14] | [18]
inactive: all other assays above

CCOC(=O)CC1(C)OCC(C)O1 (configuration not stated)
not listed: [4] | [5] | [9] | [14]
inactive: all other assays above
